About 1,300 (0.34%) of roughly 380,000 compounds were called active. Only a selection was taken, and actives are over-represented in it overall. A number with no mark means an inactive call.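 How the source made its calls: active means drop in luminescence signal, shown as inhibition above about 50% in the replicate tests (limit read from the data, passing the limit was not always enough); inconclusive means probably only some replicates passing the limit; inactive means the rest.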
Each molecule was assayed on Drosophila bursicon receptor LGR2 (rickets) (assay: LGR2 cAMP reporter signal reduction – cell-based, HEK293, CRE-luciferase reporter, bursicon stimulation, primary screen (AID 720647;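 further: agonist challenge used bursicon conditioned medium at about half maximal strength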)). Settings: bursicon-stimulated, 4 h, at 9.99 µM, stronger effect = higher value.

For `Cc1ccc(N/C=C/C(=O)c2ccccc2)cc1C`, the inhibition was 74.5% (active).
For `CCOc1ccc(N/C=C/C(=O)c2ccccc2)cc1`, the inhibition was 70.1% (active).
In the case of `COc1cccc2cc(C(N)=O)/c(=N\NC(=O)c3ccccc3)oc12`, the inhibition was 72.2% (active).
`COc1cccc2c1C(=O)c1c(O)c3c(c(O)c1C2=O)CC(O)(C(C)=NNC(=O)c1ccc(Cl)c(Cl)c1)CC3OC1CC(N)C(O)C(C)O1` (centres undefined) was tested, and the inhibition was 96.4% (active).
For `Clc1ccc(-c2cc(-c3ccccn3)on2)c(Cl)c1`, the inhibition was 80% (active).
With `COc1cccc(/C=N/Nc2cc(C)nc(-c3ccccc3O)n2)c1O` the inhibition was 90.5% (active).
`CCOC(=O)C(=Cc1ccccc1)C(=O)c1ccccc1` was tested, and the inhibition was 90.8% (active).
In the case of `COc1ccc(-c2nc(-c3ccccc3)no2)c(OC)c1`, the inhibition was 91.2% (active).
With `CC(=O)Nc1ccc(-c2csc(NC(=O)Nc3ccccc3)n2)cc1` the inhibition was 94.1% (active).
In the case of `COc1cc(SC)ccc1C(=O)Nc1nc(C)cs1`, the inhibition was 102% (active).
For `c1c2c(cc3sc(N4CCCCC4)nc13)OCCO2`, the inhibition was 85.3% (active).
In the case of `CN(C)C(=O)c1cccc(-c2cnc3sc(NCc4ccc5c(c4)OCO5)nn23)c1`, the inhibition was 51.6% (active).
In the case of `N#C[C@@H]1[C@H](c2ccc(C#Cc3ccccc3F)cc2)[C@H](CO)N1C(=O)C1CCCCC1`, the inhibition was 74.8% (active).
For `N#C[C@@H]1[C@H](c2ccc(C#CC3CCCCC3)cc2)[C@@H](CO)N1S(=O)(=O)c1ccccc1`, the inhibition was 61.9% (active).
In the case of `N#C[C@@H]1[C@H](c2ccc(C#Cc3cccc(F)c3)cc2)[C@@H](CO)N1C(=O)C1CCCC1`, the inhibition was 82.4% (active).

Compared with `Cc1ccc(NC(=O)C2CCCN2C(=O)OCc2ccccc2)cc1C` (centres undefined), `C[C@H]1CN([C@@H](C)CO)C(=O)c2cc(NC(=O)C3CCCCC3)ccc2O[C@H]1CN(C)C(=O)Nc1ccccc1` is higher in inhibition: 1.81% for the first, 2.55% for the second.

First: CCOc1ccc(NC(=O)C(C)N2C(=O)c3ccccc3C2=O)cc1 (centres undefined)
Second: CCOc1ccc(NC(=O)N2CCN(CC)CC2)cc1
The inhibition of the first is higher: -1.28% for the first, -10.6% for the second.

First: Cc1cc(C)nc(NS(=O)(=O)c2ccc(N/C=C\C(=O)c3cccs3)cc2)n1
Second: COc1ccc(OC)c(CNC(=O)CCc2nc(-c3cccs3)no2)c1
The inhibition of the first is lower: 0.601% for the first, 2.08% for the second.

Going from `Cc1ccc(S(=O)(=O)N(C)C[C@@H]2Oc3ncc(-c4cc5ccccc5o4)cc3C(=O)N([C@H](C)CO)C[C@@H]2C)cc1` to `CCCC#Cc1cnc2c(c1)C(=O)N([C@H](C)CO)C[C@H](C)[C@@H](CN(C)S(=O)(=O)c1ccccc1)O2`, the inhibition falls from 4.4% to -10.8%.

First: COc1ccc2c3c(n(C)c2c1)[C@@H](CO)N(C(=O)Nc1ccc(F)cc1)CC31CN(C(=O)NC(C)C)C1
Second: CCC(=O)N1CCC2(CC1)CN(S(C)(=O)=O)[C@@H](CO)c1c2c2ccc(OC)cc2n1C
The inhibition of the first is higher: -1.12% for the first, -17.4% for the second.

Compared with `COC(=O)C[C@H]1CC[C@H](NC(=O)Nc2ccc(C(F)(F)F)cc2)[C@H](CO)O1`, `O=C(N[C@H]1CC[C@@H](CCNS(=O)(=O)c2ccc(F)cc2)O[C@@H]1CO)c1ccccn1` is higher in inhibition: -0.777% for the first, 11.4% for the second.

Going from `COc1cccc(-c2ccc3c(c2)O[C@H](CN(C)C(=O)C2CCOCC2)[C@H](C)CN([C@H](C)CO)S3(=O)=O)c1` to `C[C@@H]1CN([C@@H](C)CO)S(=O)(=O)c2ccc(Br)cc2O[C@@H]1CN(C)C(=O)C1CCCCC1`, the inhibition rises from -17.4% to -1.83%.

Going from `COc1cccc2cc(/C(C)=N/NC(=O)c3ccco3)oc12` to `COc1cccc2cc(C(=O)NCc3ccc(C)cc3)c(=N)oc12`, the inhibition rises from -27.1% to -0.361%.

Going from `C[C@@H]1CCCCO[C@H](CN(C)S(=O)(=O)c2cn(C)cn2)[C@H](C)CN([C@H](C)CO)C(=O)c2cc(N(C)C)ccc2O1` to `C[C@@H]1CCCCO[C@@H](CN(C)C)[C@@H](C)CN([C@H](C)CO)C(=O)c2cc(N(C)C)ccc2O1`, the inhibition falls from 10.5% to -6.42%.

First: Cc1ccc(S(=O)(=O)NCC[C@@H]2CC[C@@H](NC(=O)CCN3CCCCC3)[C@@H](CO)O2)cc1
Second: C[C@@H]1CCCCO[C@H](CN(C)C(=O)NC2CCCCC2)[C@@H](C)CN([C@H](C)CO)C(=O)c2cc(NS(=O)(=O)c3ccc(F)cc3)ccc2O1
The inhibition of the first is higher: 3.54% for the first, -5.15% for the second.

First: N#C[C@@H]1[C@@H](c2ccc(C3=CCCCC3)cc2)[C@@H](CO)N1C(=O)c1cccc(F)c1
Second: N#C[C@@H]1[C@@H](c2ccc(C#Cc3cccc(F)c3)cc2)[C@@H](CO)N1C(=O)C1CCC1
The inhibition of the first is higher: 7.91% for the first, -19.3% for the second.

Going from `C[C@H]1CN([C@@H](C)CO)C(=O)c2cc(-c3ccncc3)cnc2O[C@H]1CN(C)C(=O)c1cccc(F)c1` to `Cc1noc(C)c1NC(=O)Nc1ccc2c(c1)C(=O)N([C@@H](C)CO)C[C@@H](C)[C@H](CN(C)C(=O)NC(C)C)O2`, the inhibition rises from -3.95% to 9.15%.

First: CCC(=O)N1CC[C@H]2[C@@H]1c1cc(-c3ccc(C#N)cc3)ccc1N(C)[C@H]2CO
Second: O=C(Nc1cccc(F)c1)N1CC(=O)N2[C@H](CO)[C@H](c3ccc(C#CC4CC4)cc3)[C@@H]2C1
The inhibition of the first is lower: -10.9% for the first, 8.66% for the second.

First: C[C@H]1CN([C@@H](C)CO)C(=O)c2cccc(NC(=O)CCCCCC(=O)Nc3ccccc3N)c2O[C@H]1CN(C)C(=O)Nc1ccccc1
Second: Cc1noc(C)c1S(=O)(=O)N(C)C[C@@H]1OCCCC[C@@H](C)Oc2ccc(NC(=O)c3ccccc3)cc2C(=O)N([C@@H](C)CO)C[C@@H]1C
The inhibition of the first is lower: 0.187% for the first, 12.5% for the second.

First: COCC(=O)N1[C@H](C(=O)N2CCN(C)CC2)[C@@H](CO)[C@@H]2Cn3c(ccc(C4=CCCC4)c3=O)[C@@H]21
Second: CN1[C@H](C(=O)N2CCc3ccccc3C2)[C@@H](CO)[C@@H]2Cn3c(ccc(-c4cncnc4)c3=O)[C@@H]21
The inhibition of the first is lower: -13.3% for the first, 1.15% for the second.

First: Clc1ccc(-c2cc(C3CCNCC3)[nH]n2)c(Cl)c1
Second: COc1cc(Cl)c(C)cc1NC(=O)COC(=O)c1cc(SC)ccc1Cl
The inhibition of the first is lower: 2.21% for the first, 7.1% for the second.

First: COCC(=O)Nc1ccc2c(c1)OC[C@H](C)N(C(=O)c1cnccn1)C[C@@H](C)[C@@H](OC)CN(C)C2=O
Second: CCC(=O)Nc1ccc2c(c1)OC[C@H](C)N(CC1CCCCC1)C[C@@H](C)[C@H](OC)CN(C)C2=O
The inhibition of the first is higher: 10.6% for the first, 4.64% for the second.

Compared with `O=C(c1ccc(F)cc1)N1CC2(C1)[C@H](c1ccccc1)[C@@H](CO)N2Cc1ccccn1`, `N#C[C@H]1[C@H](c2ccc(C#Cc3ccc(F)cc3)cc2)[C@@H](CO)N1C(=O)C1CCCC1` is higher in inhibition: -5% for the first, 16.6% for the second.

Going from `COCC#Cc1ccc([C@@H]2[C@H](CO)N3C(=O)CN(C(=O)C4CCC4)C[C@@H]23)cc1` to `O=C(Cc1cccnc1)N1CC(=O)N2[C@H](CO)[C@H](c3ccc(C#CC4CCCC4)cc3)[C@@H]2C1`, the inhibition falls from 3.87% to -25.4%.

First: CCOC(=O)/C=C/c1ccccc1O
Second: CCOC(=O)C(=O)C1C(=O)Nc2ccccc21 (centres undefined)
The inhibition of the first is lower: -29.5% for the first, -14.6% for the second.

First: COc1ccc2c3c([nH]c2c1)[C@@H](CO)N(C)CC31CCN(S(=O)(=O)c2ccc(C)cc2)CC1
Second: COc1ccc2c3c(n(C)c2c1)[C@H](CO)N(C(=O)CC1CC1)CC31CCN(Cc2nccs2)CC1
The inhibition of the first is lower: 0.296% for the first, 4.96% for the second.

Compared with `COCC(=O)N1CCCCN2[C@H](CO)[C@H](c3ccc(C#Cc4ccc(OC)cc4)cc3)[C@H]2C1`, `COc1ccccc1C#Cc1ccc([C@H]2[C@@H](C#N)N(C(=O)C3CCCCC3)[C@@H]2CO)cc1` is higher in inhibition: -13.1% for the first, 18.3% for the second.

First: COc1ccc(-c2onc3ccc(C(C)=O)cc23)cc1
Second: CC(=O)NC(c1ccccc1)c1nc(-c2ccccc2C)cs1 (centres undefined)
The inhibition of the first is higher: -9.6% for the first, -19.2% for the second.

Going from `CN1C(=O)c2cc(NC(=O)C3CC3)ccc2OC[C@H]2O[C@H](CC(=O)O)CC[C@H]21` to `CCCNC(=O)[C@H]1[C@H](CO)[C@H]2Cn3c(ccc(-c4cccc(F)c4)c3=O)[C@@H]1N2C(=O)CC`, the inhibition rises from -1.87% to 4.62%.

First: C=CC[n+]1c(-c2ccc(C)cc2)csc1NNC(=O)Nc1ccccc1
Second: Cc1csc(OCC(=O)Nc2ccc(C)c(C)c2)n1
The inhibition of the first is higher: 6.29% for the first, 0.863% for the second.

Compared with `CO[C@H](CN(C)C(=O)c1cnccn1)[C@@H](C)CN([C@@H](C)CO)S(=O)(=O)c1ccccc1`, `CCN(CC)C(=O)Cn1cc(S(=O)(=O)CC(=O)NCc2ccc3c(c2)OCO3)c2ccccc21` is lower in inhibition: -6.19% for the first, -11.7% for the second.

Going from `C[C@@H]1CN([C@H](C)CO)C(=O)CCCn2cc(nn2)CO[C@@H]1CN(C)Cc1ccc2cccnc2c1` to `C[C@@H]1CN([C@@H](C)CO)S(=O)(=O)c2ccc(C#CCN(C)C)cc2O[C@H]1CN(C)C(=O)C1CC1`, the inhibition rises from -3.97% to 6.68%.

First: O=C(NCc1ccc2c(c1)OCO2)c1sccc1Br
Second: N#C[C@@H]1[C@@H](c2ccc(C#Cc3cccc(F)c3)cc2)[C@H](CO)N1C(=O)C1CCOCC1
The inhibition of the first is higher: -10.3% for the first, -34.2% for the second.

Compared with `CS(=O)(=O)N1[C@@H](C#N)[C@H](c2ccc(C#CC3CCCCC3)cc2)[C@@H]1CO`, `CS(=O)(=O)N1[C@H](C#N)[C@H](c2ccc(C#CC3CCCC3)cc2)[C@H]1CO` is lower in inhibition: -5.08% for the first, -37.6% for the second.

`CC(C)CC#Cc1ccc([C@H]2[C@H]3CN(C(=O)CN4CCOCC4)CC(=O)N3[C@H]2CO)cc1` showed an inhibition of -1.92%.

— PubChem BioAssay AID720647 (Broad Institute, 2013)
